Laboratory results reported in PubChem BioAssay (NCI).
Compounds without any hit were thinned out: in the full panel of roughly 83,000, 20% have a hit.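 Single-concentration screen, 48 h exposure, 96-well plates. Endpoint: percent growth. Below 10 = active.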 Activity calls are given as the source filed them.

These molecules were tested on TK-10 renal (assay: NCI-60 one-dose screen, 48 h (100 = growth as untreated, 0 = no growth, -100 = all killed)). Conditions: 10 µM unless noted.
Procedure: Growth inhibition of the TK-10 human tumor cell line is measured as a screen for anti-cancer activity. Cells are grown in 96 well plates and exposed to the test compound for 48 hours. Compounds are tested at a single concentration, which is 10^-5 M for most compounds. The reported endpoint is percent growth (GI% or GIPRCNT), where numbers from 0 - 100% represent growth inhibition, and numbers from -100% - 0 represent cell death. For example, a value of 40 represents 60% growth inhibition. A value of 0 means no net growth occurred over the course of the experiment. A value of -40 indicates 40% of cells at the beginning of the experiment died by the end of the experiment. A value of -100 means all cells are dead at the end of the experiment.
NCI-60 Human Tumor Cell Lines Screen was performed using the standard one-dose NCI protocol, which is described in more detail at https://dtp.cancer.gov/discovery_development/nci-60/default.htm.
Compounds with GIPRCNT values below 10 were considered active. Activity score was based on GIPRCNT using the following formula: […]
Score is 0 for GIPRCNT values of 100 or above, 50 for GIPRCNT values of 0, and 100 for GIPRCNT values of -100.

Question: With CCNC(=O)c1[nH]cc(-c2ccc(OC)cc2)c1-c1cc(OC)c(OC)c(OC)c1 as the molecule, how does the growth read?
Answer: 83.9% (inactive)

Question: Which growth does the source give for Cc1ccc(Nc2cc(=S)nc(N)[nH]2)cc1C here?
Answer: 144% (inactive)

Question: With CCOC(=O)N1CCN(CCCCl)CC1 as the molecule, how does the growth read?
Answer: 92.1% (inactive)

Question: For CC(=O)N1c2ccccc2NC2=C(C(=O)N(Cc3ccccc3)C2(C)C)C1c1ccco1 (stereo not given), which growth is on record?
Answer: 54.9% (inactive)

Question: How did the growth turn out when N/C(=N\N=C\c1cc2ccccc2s1)N/N=C/c1cc2ccccc2s1 was run?
Answer: 115% (inactive)

Question: How did the growth turn out when c1ccc(CCSc2ncnc3nc[nH]c23)cc1 was run?
Answer: 122% (inactive)

Question: For Cn1ncc2c(Nc3ccccc3Cl)nc(Cl)nc21, which growth is on record?
Answer: 119% (inactive)

Question: Cc1cc2cc3cc(C)c(N)cc3[n+](C)c2cc1N was tested. Which growth did it give?
Answer: 16.2% (inactive)

Question: Which growth does the source give for CCCNC(=O)Oc1ccc(/C(=C(\C)c2ccccc2)c2ccc(OCCN3CCCCC3)cc2)cc1 here?
Answer: 90.2% (inactive)

Question: How did the growth turn out when CCCCCCOc1ccc(C(=N)N(CCCC)CCCC)c2ccccc12 was run?
Answer: -92.4% (active)

Question: Which growth does the source give for C=C(C)[C@@H]1CC[C@]2(C(=O)O)CC[C@]3(C)[C@H](CC[C@@H]4[C@@]5(C)C[C@@H](CC#Cc6ccc(Br)cc6)C(=O)C(C)(C)[C@@H]5CC[C@]43C)[C@@H]12 here?
Answer: 62% (inactive)

Question: For COc1ccc(C2CC(n3nnnc3-c3ccccc3)=NN2)cc1 (stereo not given), which growth is on record?
Answer: 82.6% (inactive)

Question: How did the growth turn out when Cn1c(COC(=O)N2CCCCC2)nc2c(N3CCOCC3)nc(-c3ccccc3)nc21 was run?
Answer: -86.2% (active)

Question: For N#Cc1c(NC(=O)c2cccc(Br)c2)sc2c1CCCC2, which growth is on record?
Answer: 79.2% (inactive)

Question: For Cc1[nH]n(C(=O)c2ccncc2)c(=O)c1N=Nc1ccc(F)c(Cl)c1, which growth is on record?
Answer: 134% (inactive)

Question: Which growth does the source give for O=C(Nc1ccc2cc3ccc(NC(=O)NC4CCCCC4)cc3nc2c1)NC1CCCCC1 here?
Answer: 100% (inactive)

Question: COc1ccc(C2=NN(C(C)=O)C(c3cn(Cc4ccc(Cl)cc4)c4ccccc34)C2)cc1 (stereo not given) was tested. Which growth did it give?
Answer: 82.9% (inactive)

Question: For Cc1ccc(C2CC(c3cccc(Nc4ccncc4)c3)=NN2c2ccc(Cl)cc2)cc1 (stereo not given), which growth is on record?
Answer: -80.9% (active)

Question: How did the growth turn out when NC(=S)N/N=C/c1ccc(OC(=O)COc2cc(Cl)c(Cl)cc2Cl)cn1 was run?
Answer: 92.5% (inactive)

Question: How did the growth turn out when COc1ccc(C(O)c2cc3c(N)c(C(=O)Nc4ccc(Br)cc4)sc3nc2C)cc1 (stereo not given) was run?
Answer: 39.5% (inactive)

Question: Which growth does the source give for CCCCCOc1ccc(/C=N/Nc2cc(C)nc3ccc(Br)cc23)cc1 here?
Answer: 19.1% (inactive)

Question: With O=C1OC(=O)C2C1CC=CC2c1ccccc1 (stereo not given) as the molecule, how does the growth read?
Answer: 102% (inactive)

Question: With COc1cc(-c2cc(=O)oc3cc(O)ccc23)c(OC)c2c1OCO2 as the molecule, how does the growth read?
Answer: 108% (inactive)

Question: With COc1cc(CNC(=O)CCCCC[P+](c2ccccc2)(c2ccccc2)c2ccccc2)c(OC)c2c1OCO2 as the molecule, how does the growth read?
Answer: 84.3% (inactive)

Question: Which growth does the source give for COc1ccc(NS(=O)(=O)c2ccc(C)cc2)c([N+](=O)[O-])c1 here?
Answer: 99.7% (inactive)

Question: With CC(C)(C)CC(C)(C)Nc1c(-c2ccc3c(c2)OCO3)nc2cnccn12 as the molecule, how does the growth read?
Answer: 98.3% (inactive)

Question: How did the growth turn out when NC(=O)c1cccc(-c2ccccc2N2CCCCC2)c1 was run?
Answer: 103% (inactive)

Question: How did the growth turn out when ClCC1(Cn2cnc3c(Cl)nc(Cl)nc32)COC1 was run?
Answer: 85.2% (inactive)

Question: O=S(=O)(O)c1cc(O)c2c(N=Nc3ccc(Nc4ccccc4)c4c(S(=O)(=O)O)cccc34)cc(S(=O)(=O)O)cc2c1 was tested. Which growth did it give?
Answer: 106% (inactive)

Question: With COc1cccc(/C=C2\COc3ccc(-c4ccccc4)cc3C2=O)c1 as the molecule, how does the growth read?
Answer: -5.26% (active)

Question: Which growth does the source give for COc1c(Cl)cc(Cl)c2ccc(C=C3C(=O)NC(=S)NC3=O)nc12 here?
Answer: 107% (inactive)

Question: How did the growth turn out when O=C(NCCN1CCOCC1)OCc1nc2nc(Cl)nc(N3CCOCC3)c2[nH]1 was run?
Answer: 71% (inactive)

Question: How did the growth turn out when O=C1Nc2ccccc2/C1=N/c1nc(-c2ccc(Cl)cc2)cs1 was run?
Answer: 87.9% (inactive)

Question: With CC(=O)[C@@H]1CC[C@]2(C(=O)n3ccnc3)CC[C@]3(C)[C@H](CC[C@@H]4[C@@]5(C)Cc6c([nH]c7ccccc67)C(C)(C)[C@@H]5CC[C@]43C)[C@@H]12 as the molecule, how does the growth read?
Answer: 102% (inactive)

Question: O=C1C(=O)c2c(nc3ncccn23)-c2ccccc21 was tested. Which growth did it give?
Answer: -52.4% (active)

Question: How did the growth turn out when O=C(N/N=C/c1ccc(O)c(O)c1)c1sc2ccccc2c1Cl was run?
Answer: 109% (inactive)

Question: For O=C(CCN1CCCC1)Nc1ccc2c(NCc3ccc(F)cc3)c3ccccc3nc2c1, which growth is on record?
Answer: -3.79% (active)

Question: With COc1ccc(C(=O)c2cc3c(N)c(C(=O)Nc4cccc(Cl)c4)sc3nc2C)cc1 as the molecule, how does the growth read?
Answer: 49.9% (inactive)

Question: COc1cc2ncnc(Nc3ccc(C(=O)/C=C/c4ccc(C(F)(F)F)cc4F)cc3)c2cc1OC was tested. Which growth did it give?
Answer: 110% (inactive)

Question: Which growth does the source give for O=C(NNc1nc(Cl)nc(N2CCN(C(c3ccccc3)c3ccccc3)CC2)n1)c1ccccc1 here?
Answer: 126% (inactive)
